According to PubChem BioAssay AID652013 (National Center for Advancing Translational Sciences (NCATS), 2013):
Values joined by “and” are separate entries in the source; they are usually repeats but may differ in a detail not shown here. Equal values may be shown once.

Experiment: qHTS of Nrf2 Activators: Hit Validation in NQO-1 Induction Assay
Details: Hepa1c1c7 cells, NQO1 mRNA qPCR, 24 h; at 1 µM; stronger effect = higher value;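 active = relative NQO1 transcription at 1 µM of 250% or more; inconclusive = relative NQO1 transcription between 200% and 250%; inactive = relative NQO1 transcription under 200%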
Description: Many diseases have some form of oxidative stress injury and ties to inflammation, causing a host of problems for the patient. The antioxidant response element (ARE) plays an important role in alleviating the harmful effects of oxidative stress. The antioxidant response element (ARE) is a transcriptional regulatory element involved in the activation of genes coding for a number of antioxidant proteins and detoxifying enzymes. These enzymes work in concert to protect tissues from oxidative insults and chemical toxicities in human hepatocytes and immune cells. The protective effects of ARE activation are primarily triggered through Nrf2 (NF-E2-related factor) binding to and activating AREs. It is known that Nrf2 controls the production of over 250 antioxidant and detoxification proteins (Hu et al., 2006), thereby protecting tissues by increasing cellular antioxidant content and suppressing inflammatory signaling pathways. The transcription factor Nrf2 is a central link between oxidative chemicals, such as phenolic antioxidants and electrophilic compounds, and the activation of ARE. Nrf2 levels are constitutively low as a consequence of its interaction with Keap1, which targets its degradation (Zipper and Mulcahy, 2002). Electrophiles react with key cysteine residues in Keap1, releasing Nrf2 and allowing its translocation to the nucleus. Once within the nucleus, Nrf2 complexes with coactivators such as p300, and binds to the AREs to induce gene transcription of cytoprotective enzymes, resulting in the prevention of toxicity. Activation of Nrf2 protects tissues by increasing cellular antioxidant content and suppressing inflammatory signaling pathways. Identifying novel and potent Nrf2 activators by using the AREc32 cell line to detect ARE activation by small molecules will lead to the identification and development of probes to study protective pathways in multiple tissues. These specific probes are essential to study the ARE pathway, and eventually to determine whether this pathway does activate genes that could protect against a host of diseases, including cardiovascular diseases, obesity, diabetes, Alzheimer's, and Parkinson's disease. This project's aim is to identify novel and potent Nrf2 activators by using the AREc32 cell line to detect ARE activation by small molecules, which will lead to the identification and development of probes to study the ARE pathway. Compounds that were identified in the primary screen were tested in this secondary assay to assess whether a hit also activates Nrf2 transcription of the target gene NQO-1. NIH Chemical Genomics Center [NCGC] NIH Molecular Libraries Probe Centers Network [MLPCN] MLPCN Grant: DK081461 Assay Submitter (PI): Curtis Klaassen, University of Kansas Medical Center
Hepac1c7 cells were seeded into 24-well plates at a density of 30,000 cells/well in 1 mL complete media per well and cultured overnight to allow attachment. Cells were treated the next day with compounds (1 uM)or positive control for 24 h. Total RNA samples were then isolated by using RNAzol B reagent (Tel-Test, Inc., Friendswood, TX) according to the manufacturer's protocol. Total RNAs were reverse-transcribed into cDNA by High Capacity cDNA Archive Kits (Applied Biosystems, Foster City, CA) and the resulting cDNA was used for real-time PCR analysis using SYBR(R) Green PCR Master Mix in a 7900HT Fast Real-Time PCR System.

Relative NQO1 transcription, inactive:
O=C(Nc1ncnc2sc3c(c12)CCCCC3)c1ccco1 163% and 137%
COc1ccc(NC(=O)c2cc(-c3cccs3)on2)c(OC)c1 129%
O=C(Nc1cccc2ncccc12)c1ccc(Cl)cc1 136%
O=C(Nc1ncnc2sc3c(c12)CCC3)c1ccco1 175%
CS(=O)(=O)c1nc(S(=O)(=O)c2ccc(Cl)cc2)c(N2CCOCC2)s1 129%
Clc1ccc2c(NCc3ccccn3)ncnc2c1 83%
COc1ccccc1NC(=O)c1cc(Cl)nc2ccccc12 79%
Cc1nc(NCc2ccco2)nc2c1C(=O)CC(C)C2 (stereo not given) 175%
COC(=O)c1c(NC(=O)c2ccccc2)sc(C(N)=O)c1C 60%
COc1ccc(NC(=O)c2cc(-c3ccco3)on2)c(OC)c1 75%
